# Reference: PubChem BioAssay (Tox21)
# Where “and” joins values, the source holds several entries; their conditions need not be identical. Identical values can stand only once. Records with an inconclusive call do not appear. A call without a number means that no potency is given here. Where a structure was tested more than once in an assay, its records may differ in their call. Calls of active or inactive are those of the source. Unless noted, calls come from the whole dose curve.
# Tests used:
# [1] = Nuclear factor erythroid 2-related factor 2/antioxidant responsive element (Nrf2/ARE) small molecule agonists: qHTS cell viability counter screen in human keratinocytes (AID 1919968; active = well fitted curve in the direction sought with a large enough effect in the repeat runs; an effect the other way counts as inactive or inconclusive; note: nearly all actives have a fitted effect of over 55% in size; note: potency is the fitted concentration of half-maximal effect)
# In short: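 Viability counter-screen: KeratinoSens reporter cells, DMSO-delivered compounds, 23 h at 37 C, CellTiter-Fluor fluorescence.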
# [2] = Nuclear factor erythroid 2-related factor 2/antioxidant responsive element (Nrf2/ARE) small molecule agonists: luciferase reporter gene qHTS assay in human keratinocytes (AID 1919969); note: nearly all actives have a fitted effect of over 35% in size; note: potency is the fitted concentration of half-maximal effect
# [3] = molecular target: Gonadotropin-releasing hormone receptor (Homo sapiens) (UniProt P30968); experiment: Human gonadotropin-releasing hormone receptor (GnRHR) small molecule agonists, calcium flux assay in GnRHR-HEK293 cells (AID 1920063); note: nearly all actives have a fitted effect of over 35% in size
# Sequence of Gonadotropin-releasing hormone receptor (Homo sapiens) (P30968 whole entry, looked up): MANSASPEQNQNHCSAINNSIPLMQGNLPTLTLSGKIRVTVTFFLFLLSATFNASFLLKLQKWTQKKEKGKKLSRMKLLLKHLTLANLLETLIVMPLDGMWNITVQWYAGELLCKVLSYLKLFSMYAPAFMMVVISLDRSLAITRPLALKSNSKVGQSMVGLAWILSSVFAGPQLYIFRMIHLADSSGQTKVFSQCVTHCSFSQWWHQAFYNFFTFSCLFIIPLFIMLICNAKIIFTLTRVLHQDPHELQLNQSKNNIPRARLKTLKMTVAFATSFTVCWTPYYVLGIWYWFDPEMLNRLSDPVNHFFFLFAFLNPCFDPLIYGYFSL
# In short: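 Tox21-format agonist screen using human GnRHR-expressing HEK293 cells and a fluorescent calcium dye; kinetic 3-min fluorescence reading after compound addition, 15-point concentration series run in triplicate.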
# [4] = molecular target: KiSS-1 receptor (Homo sapiens) (UniProt Q969F8); experiment: Human kisspeptin (KISS1R) small molecule agonists, calcium flux assay in KISS1R-HEK293 cells (AID 1920064; active = well fitted curve in the direction sought with a large enough effect in the repeat runs; an effect the other way counts as inactive or inconclusive)
# Sequence of KiSS-1 receptor (Homo sapiens) (Q969F8 whole entry, looked up): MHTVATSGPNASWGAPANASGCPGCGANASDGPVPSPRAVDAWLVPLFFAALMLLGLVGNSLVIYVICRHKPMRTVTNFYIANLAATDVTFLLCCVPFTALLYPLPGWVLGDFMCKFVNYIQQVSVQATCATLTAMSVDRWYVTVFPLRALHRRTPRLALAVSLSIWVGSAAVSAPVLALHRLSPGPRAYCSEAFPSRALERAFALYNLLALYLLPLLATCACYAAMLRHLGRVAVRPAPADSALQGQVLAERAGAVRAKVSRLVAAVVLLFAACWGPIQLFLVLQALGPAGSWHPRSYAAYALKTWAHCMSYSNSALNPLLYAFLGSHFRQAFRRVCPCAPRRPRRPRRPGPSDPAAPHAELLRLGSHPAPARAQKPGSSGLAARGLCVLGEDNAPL
# In short: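 Intracellular calcium mobilization in KISS1R-HEK293 cells was recorded by fluorescence (Ex/Em 480/540) for 3 min following compound addition to cells pre-loaded 1 h with calcium dye.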
# [5] = G protein-coupled receptor (GPCR) small molecule agonists, calcium flux assay: HEK293 wild type cell line counter screen (AID 1920065)
# In short: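 In this agonist-mode screen, ATP is the positive control and DMSO the vehicle. Cells grow 18 h before a 1 h dye incubation at 37 C; signal is taken at Ex/Em 480/540 over 3 min.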
# [6] = p53 small molecule agonists, cell-based qHTS assay with human liver microsomes (AID 1963577);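 note: p53 response element beta-lactamase reporter cells with liver microsomes plus NADPH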
# In short: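 In this qHTS, p53 response-element beta-lactamase cells receive test compound together with a microsome/NADPH activating system (0.5 mg/mL final each) and are incubated 16 h at 37 C before LiveBLAzer fluorescence detection.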
# [7] = p53 small molecule agonists, cell-based qHTS assay with rat liver microsomes (AID 1963578)
# In short: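 Agonist mode in p53RE-bla reporter cells, with compounds co-incubated 16 h at 37 C alongside 0.5 mg/mL rat liver microsomes and 0.5 mg/mL NADPH (final), followed by a 2 h LiveBLAzer detection step.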
# [8] = p53 small molecule agonists, cell-based qHTS assay with human liver microsomes: qHTS cell viability counter screen (AID 1963579); note: nearly all actives have a fitted effect of over 45% in size; note: potency is the fitted concentration of half-maximal effect
# In short: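 Metabolically activated exposure: compounds, human liver microsomes and NADPH (0.5 mg/mL final apiece) were added to p53RE-bla cells seeded 5 h earlier, left 16 h at 37 C, and then assessed for viability by CellTiter-Glo luminescence.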
# [9] = p53 small molecule agonists, cell-based qHTS assay with rat liver microsomes: qHTS cell viability counter screen (AID 1963580); note: nearly all actives have a fitted effect of over 45% in size; note: potency is the fitted concentration of half-maximal effect
# In short: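 Intracellular ATP, by CellTiter-Glo luminescence, defines viability. HCT-116 p53RE-bla cells, 4,000 per well, were compound-treated in the presence of rat liver microsomes and NADPH for 16 h at 37 C.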
# [10] = molecular target: 5-hydroxytryptamine receptor 2A (Homo sapiens) (UniProt P28223); experiment: 5-hydroxytryptamine receptor 2A (HTR2A) small molecule antagonists, cell-based qHTS assay (AID 1963586); note: nearly all actives have a fitted effect of over 45% in size
# Sequence of 5-hydroxytryptamine receptor 2A (Homo sapiens) (P28223 whole entry, looked up): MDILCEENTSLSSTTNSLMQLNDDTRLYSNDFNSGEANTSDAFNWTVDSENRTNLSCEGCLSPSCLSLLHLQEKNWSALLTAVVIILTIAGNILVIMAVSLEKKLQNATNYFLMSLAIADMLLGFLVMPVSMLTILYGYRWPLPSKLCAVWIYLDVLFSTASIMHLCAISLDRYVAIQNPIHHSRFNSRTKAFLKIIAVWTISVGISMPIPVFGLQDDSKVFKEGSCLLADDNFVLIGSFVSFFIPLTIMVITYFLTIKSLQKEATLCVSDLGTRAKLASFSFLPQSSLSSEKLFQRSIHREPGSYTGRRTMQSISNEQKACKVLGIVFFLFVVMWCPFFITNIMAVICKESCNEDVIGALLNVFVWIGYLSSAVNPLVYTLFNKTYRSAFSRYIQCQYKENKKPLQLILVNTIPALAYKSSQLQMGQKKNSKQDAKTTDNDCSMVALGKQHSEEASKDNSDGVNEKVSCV
# In short: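 Antagonist-mode intracellular calcium assay: DOI (4 nM) added after 5 min compound pre-incubation at room temperature to dye-loaded HTR2A-CHO cells. Fluorescence followed for 3 min, sampled every second.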
# [11] = molecular target: 5-hydroxytryptamine receptor 2A (Homo sapiens) (UniProt P28223); experiment: 5-hydroxytryptamine receptor 2A (HTR2A) small molecule agonists, cell-based qHTS assay (AID 1963587); note: nearly all actives have a fitted effect of over 30% in size
# In short: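 Kinetic calcium-flux fluorescence (2 min, 1 sec intervals) after compound addition in agonist mode. HTR2A-CHO cells were cultured 18 h, then dye-loaded 1 h at 37 C.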
# [12] = molecular target: Muscarinic acetylcholine receptor M1 (Homo sapiens) (UniProt P11229); experiment: Cholinergic receptor muscarinic 1 (CHRM1) small molecule antagonists, cell-based qHTS assay (AID 1963588); note: nearly all actives have a fitted effect of over 40% in size; note: potency is the fitted concentration of half-maximal effect
# Sequence of Muscarinic acetylcholine receptor M1 (Homo sapiens) (P11229 whole entry, looked up): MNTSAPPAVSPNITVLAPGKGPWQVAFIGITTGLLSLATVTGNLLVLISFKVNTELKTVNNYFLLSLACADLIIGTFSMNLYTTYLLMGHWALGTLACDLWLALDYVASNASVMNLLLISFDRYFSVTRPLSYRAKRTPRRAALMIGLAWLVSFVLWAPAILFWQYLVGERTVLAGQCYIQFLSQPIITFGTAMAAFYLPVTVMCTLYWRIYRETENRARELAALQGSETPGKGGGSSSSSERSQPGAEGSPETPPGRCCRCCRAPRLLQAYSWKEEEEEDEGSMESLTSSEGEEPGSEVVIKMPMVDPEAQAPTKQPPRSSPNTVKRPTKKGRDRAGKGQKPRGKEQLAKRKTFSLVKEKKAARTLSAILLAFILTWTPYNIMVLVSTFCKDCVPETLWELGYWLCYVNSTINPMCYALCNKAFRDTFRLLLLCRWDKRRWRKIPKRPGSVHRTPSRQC
# In short: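 CHRM1-CHO calcium-flux assay, antagonist mode. Cells were seeded 18 h, dye-loaded 1 h at 37 C and given compound for 5 min at RT, then acetylcholine was added at 50nM. FDSS fluorescence was read 3 min; 15 concentrations, three runs.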
# [13] = cAMP Responsive Elements (CRE) small molecule agonists, cell-based qHTS assay (AID 1963590)
# In short: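 FRET-based beta-lactamase readout (LiveBLAzer B/G, 2 h RT) quantified CRE activation in HEK 293T CRE-bla cells after 3 h treatment with DMSO-dissolved compounds.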
# [14] = cAMP Responsive Elements (CRE) small molecule antagonists, cell-based qHTS assay (AID 1963591; active = well fitted inhibition curve with a large enough effect in the signal ratio in the repeat runs, not every such curve was filed as active; the % refers to the signal ratio)
# In short: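 qHTS in CRE-bla HEK 293T cells: compound in DMSO, then 0.25 uM NKH477 (final), 3 h at 37 °C/5% CO2; beta-lactamase FRET read-out after 2 h substrate incubation.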
# [15] = molecular target: Beta-2 adrenergic receptor (Homo sapiens) (UniProt P07550); experiment: Adrenergic beta2 receptor (ADRB2) small molecule antagonists, cell-based qHTS assay (AID 1963592); note: nearly all actives have a fitted effect of over 50% in size; note: potency is the fitted concentration of half-maximal effect
# Sequence of Beta-2 adrenergic receptor (Homo sapiens) (P07550 whole entry, looked up): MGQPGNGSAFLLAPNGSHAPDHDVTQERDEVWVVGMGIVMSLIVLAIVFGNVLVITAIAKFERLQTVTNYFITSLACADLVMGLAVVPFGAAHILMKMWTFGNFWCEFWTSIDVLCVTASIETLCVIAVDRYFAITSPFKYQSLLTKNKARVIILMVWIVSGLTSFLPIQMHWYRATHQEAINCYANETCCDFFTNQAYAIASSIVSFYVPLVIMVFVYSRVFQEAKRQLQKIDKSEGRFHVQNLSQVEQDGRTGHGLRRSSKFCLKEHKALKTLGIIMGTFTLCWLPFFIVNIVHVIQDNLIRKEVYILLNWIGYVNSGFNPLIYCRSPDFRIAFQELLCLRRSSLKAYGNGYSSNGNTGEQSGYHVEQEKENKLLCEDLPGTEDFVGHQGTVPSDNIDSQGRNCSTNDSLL
# In short: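 Cells (CHO, stable ADRB2 overexpression) incubated 18-20hr at 37C; compounds added from DMSO; agonist mix (1nM isoproterenol, 100uM IBMX, 25uM Ro-20-1724) added; 0.5hr RT; d2-cAMP and anti-cAMP-cryptate added; 1hr RT; 665/615 nm read.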
# [16] = molecular target: D(2) dopamine receptor (Homo sapiens) (UniProt P14416); experiment: Dopamine D2 receptor (DRD2) small molecule antagonists, cell-based qHTS assay (AID 1963595; active = well fitted inhibition curve with a large enough effect in the signal ratio in the repeat runs, with a control signal flat; the % refers to the signal ratio)
# Sequence of D(2) dopamine receptor (Homo sapiens) (P14416 whole entry, looked up): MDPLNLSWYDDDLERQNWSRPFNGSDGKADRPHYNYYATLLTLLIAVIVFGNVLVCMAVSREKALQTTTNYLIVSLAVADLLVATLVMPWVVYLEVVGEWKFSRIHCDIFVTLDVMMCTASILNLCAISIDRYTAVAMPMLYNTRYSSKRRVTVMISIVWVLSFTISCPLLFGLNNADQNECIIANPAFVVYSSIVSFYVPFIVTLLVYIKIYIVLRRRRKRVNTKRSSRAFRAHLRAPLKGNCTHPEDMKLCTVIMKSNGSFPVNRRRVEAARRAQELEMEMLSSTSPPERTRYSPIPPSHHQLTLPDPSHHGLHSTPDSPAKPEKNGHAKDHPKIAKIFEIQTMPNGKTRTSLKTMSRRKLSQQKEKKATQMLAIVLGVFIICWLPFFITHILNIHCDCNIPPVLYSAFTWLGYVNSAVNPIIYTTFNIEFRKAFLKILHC
# In short: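 Readout: HTRF cAMP, cAMP-d2 competing with cellular cAMP for anti-cAMP cryptate, read after 1 h. Cells: DRD2-HEK293. Conditions: 0.1 mM Ro20-1724, 12 nM quinpirole, 200 nM NKH477, 30 min RT.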
# [17] = p53 small molecule agonists, cell-based qHTS assay: qHTS cell viability counter screen (AID 1963581); note: nearly all actives have a fitted effect of over 45% in size
# In short: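 Compounds are pinned onto HCT-116 p53RE-bla cells and left 16 h at 37 C. Following the reporter FRET read, ATP is quantified by CellTiter-Glo luminescence after 30 min at room temperature.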
# [18] = p53 small molecule agonists, cell-based qHTS assay (AID 1963582; active = well fitted activation curve with a large enough effect in the signal ratio in the repeat runs, not every such curve was filed as active; the % refers to the signal ratio)
# In short: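 Agonist activity was scored from beta-lactamase FRET fluorescence in p53RE-bla cells treated 16 h at 37 C with compounds in DMSO, substrate incubation being 2 h at room temperature.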
# [19] = molecular target: Muscarinic acetylcholine receptor M1 (Homo sapiens) (UniProt P11229); experiment: Cholinergic receptor muscarinic 1 (CHRM1) small molecule agonists, cell-based qHTS assay (AID 1963589); note: nearly all actives have a fitted effect of over 35% in size
# In short: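 Stable CHRM1-CHO cells (human receptor) were incubated 18 h, dye-loaded for 1 h at 37 C and exposed to test compounds for agonist activity, with calcium-dependent fluorescence followed kinetically.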
# [20] = molecular target: D(2) dopamine receptor (Homo sapiens) (UniProt P14416); experiment: Dopamine D2 receptor (DRD2) small molecule agonists, cell-based qHTS assay (AID 1963594); note: nearly all actives have a fitted effect of over 35% in size
# In short: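 cAMP accumulation in DRD2-HEK293 cells measured by HTRF after 1 h detection; compounds added 10 min before NKH477 (200nM […]) forskolin-analogue stimulation, 30 min at room temperature, with Ro20-1724 present at 0.1 mM final.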
Structure (SMILES),Potency [1],Potency [2],Potency [3],Potency [4],Potency [5],Potency [6],Potency [7],Potency [8],Potency [9],Potency [10],Potency [11],Potency [12],Potency [13],Potency [14],Potency [15],Potency [16],Potency [17],Potency [18],Potency [19],Potency [20]
CCN(CC)C(=O)C(C)Oc1cccc2ccccc12 (centres undefined),inactive,inactive,inactive,inactive,inactive,inactive,inactive,inactive,inactive,inactive,inactive,inactive,inactive,inactive,inactive,inactive,,,,
CCCCCCCCCBr,inactive,inactive,inactive,inactive,inactive,inactive,inactive,inactive,,inactive,inactive,inactive,inactive,inactive,inactive,inactive,inactive,inactive,inactive,
O=c1[nH]c2ccccc2n1C1CCN(CCCC(c2ccc(F)cc2)c2ccc(F)cc2)CC1,27.3 µM (active) and 13.3 µM (active),inactive,inactive,inactive,inactive,inactive,inactive,28.9 µM (active) and inactive,40.8 µM (active) and inactive,,inactive,inactive,,,33.5 µM (active),,,,inactive,inactive
COC(=O)C(Br)CBr (centres undefined),inactive,inactive,inactive,inactive,inactive,inactive,inactive,inactive,,inactive,inactive,inactive,inactive,inactive,,inactive,inactive,inactive,inactive,inactive
Cc1cccc(C#N)c1,inactive,inactive,inactive,inactive,inactive,inactive,inactive,inactive,,inactive,inactive,inactive,inactive,inactive,inactive,inactive,inactive,inactive,inactive,inactive
CCCC1CCCCN1 (centres undefined),inactive,inactive,inactive,inactive,inactive,inactive,inactive,inactive,,inactive,inactive,inactive,inactive,inactive,inactive,inactive,inactive,inactive,inactive,inactive
CCCCC(CC)CO[N+](=O)[O-] (centres undefined),inactive,inactive,inactive,inactive,inactive,inactive,inactive,inactive,,inactive,inactive,inactive,inactive,inactive,inactive,inactive,inactive,inactive,inactive,inactive
ClCCN1CCOCC1,inactive,inactive,inactive,inactive,inactive,inactive,inactive,inactive,inactive,inactive,inactive,inactive,inactive,inactive,inactive,inactive,,inactive,inactive,inactive
OCC(Br)CBr (centres undefined),inactive,inactive,inactive,inactive,inactive,inactive,inactive,inactive,,inactive,inactive,inactive,inactive,inactive,inactive,inactive,inactive,inactive,inactive,inactive
CCC(=O)OC1(c2ccccc2)CCN(C)CC1,inactive,inactive,inactive,inactive,inactive,inactive,inactive,inactive,inactive,,inactive,inactive,inactive,inactive,inactive,inactive,,inactive,,inactive
O=C1CC(=O)NC(=O)N1,inactive,inactive,inactive,inactive,inactive,inactive,inactive,inactive,,inactive,inactive,inactive,inactive,inactive,,inactive,inactive,inactive,inactive,inactive
C=CCN1C[C@H](C)N([C@H](c2ccc(C(=O)N(CC)CC)cc2)c2cccc(OC)c2)C[C@H]1C,inactive,inactive,inactive,inactive,inactive,inactive,inactive,inactive,inactive,inactive,inactive,2.59 µM (active),inactive,inactive,inactive,inactive,,inactive,inactive,inactive
N#Cc1ccccn1,inactive,63.7 µM (active) and inactive,inactive,inactive,inactive,inactive,inactive,inactive,,inactive,inactive,inactive,inactive,inactive,inactive,inactive,inactive,inactive,inactive,inactive
